# AMA1-RON2 inh: qHTS for Inhibitors of AMA1-RON; Towards Development of Antimalarial Drug Lead: Primary Screen; AlphaScreen AMA1-biotinylated RON2 peptide binding; Potency, µM (top dose mostly 58.2 µM), for the others: at the top dose activity change, negative = inhibition, hits mostly inhibitors; 360,000 compounds, 0.2% hits;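 note: 0% = vehicle wells and -100% = peptide control; nearly all actives have a fitted effect of over 45% in size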
#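 AMA1 (3D7) with his tag at 25 nM final met compounds first, then biotinylated RON2 peptide at 25 nM; detection used donor plus acceptor beads, 10 µg/mL apiece, read by AlphaScreen after 30 min at room temperature.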
# Pf growth 96h: Primary qHTS for delayed death inhibitors of the malarial parasite plastid, 96 hour incubation; P. falciparum luciferase reporter growth, 96 h; Potency, µM (series often up to 28.7 µM), without a hit: top-dose activity change, negative = inhibition, actives largely listed as inhibitors; 320,000 compounds, 6.9% hits; AID 504834, 2011
#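 Compounds incubated with erythrocytes infected by luciferase-expressing P. falciparum (2% hematocrit, 0.05% parasitemia final) for 96 hours, 37 C in 5% CO2. Growth inhibition scored as decreased luciferase luminescence.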
# Vaccinia Venus: qHTS for Stage-Specific Inhibitors of Vaccinia Orthopoxvirus: Venus Reporter Primary qHTS; AID 720580, 2013; 330,000 compounds, 0.46% hits; Potency, µM (highest dose often 36.5 µM), for inactives: at the top dose activity change, negative = inhibition, actives largely listed as inhibitors; Vaccinia virus Venus reporter expression, fluorescence; calls by dose curve; tested in A549 cells; note: nearly all actives have a fitted effect of over 30% in size
# Vaccinia mCherry: qHTS for Stage-Specific Inhibitors of Vaccinia Orthopoxvirus: mCherry Reporter Primary qHTS. 310,000 compounds, 0.63% hits. Vaccinia virus mCherry reporter infection, fluorescence. Potency, µM (doses to about 36.5 µM), for the others: at the top dose activity change, negative = inhibition, usual class: inhibitors; calls by dose curve; tested in A549 cells; note: nearly all actives have a fitted effect of over 35% in size
# Pf growth 48h: Primary qHTS for delayed death inhibitors of the malarial parasite plastid, 48 hour incubation; P. falciparum luciferase growth in erythrocytes, 48 h; Potency, µM (series often up to 28.7 µM), for inactives: at the highest dose activity change, negative = inhibition, actives largely listed as inhibitors; 310,000 compounds, 5.9% hits; AID 504832, 2011
#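 First compound was added to culture medium, then infected red cells at 0.1% parasitemia and 2% hematocrit (final). After incubation at 37 C under 5% CO2, luciferase detection reagent was dispensed and light output recorded.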
# Starred values were filed as active, the others as inactive; i = inactive; ? = inconclusive; / = no result given; ! = not active in a repeat; [ ] = remark or other dose. Compounds with a hit are over-represented: about 8.7% of the library has one in this group of screens. Unless noted, calls come from the whole dose curve; as a rule, active = well fitted curve in the direction sought with a large enough effect; inconclusive = small, poorly fitted or top-dose-only effect, or another doubt; inactive = no such curve, though single readings can be large; an effect the other way counts as inactive or inconclusive. Unless noted, % is set by controls: 0 for no effect and ±100 for the full control effect; potency is the fitted concentration of half-maximal effect.
SMILES,AMA1-RON2 inh,Pf growth 96h,Vaccinia Venus,Vaccinia mCherry,Pf growth 48h
CCC(C)c1ccc(NC(=S)NCCn2cc(Cl)cn2)cc1 (stereo not drawn),15.3%,?,-16.1%,-5.0%,9.28µM*
CC(=O)c1ccc(NC2=C(N3CCOCC3)C(=O)c3ccccc3C2=O)cc1,?,0.522µM*,-19.4%,-8.3%,0.828µM*
COc1cc(OC)c(NC(=O)N2CCc3c(sc4c3CCCC4)C2c2ccccc2)cc1Cl (stereo not drawn),/,/,-5.6%,-19.9%,/
COc1cc(-c2noc(-c3cccc(Cl)c3)n2)cc(OC)c1OC,9.2%,14.7µM*,/,/,27.1%
Cn1nnc2c[n+](CC(=O)c3ccc4ccccc4c3)cc(Br)c21,17.2%,?,?,?,11.7µM*
CCOC(=O)c1c(NC(=O)c2nn(CC)cc2Br)c(C#N)cn1-c1ccccc1,4.3%,24.0%,-26.7%,-16.7%,9.28µM*
CCN1CCN(c2cc(C)c3cc(NC(=O)c4cccc(C(F)(F)F)c4)ccc3n2)CC1,/,/,-14.1%,-10.0%,/
COc1cccc(NC(=O)C2C3CCC4C(CCC32)C4(Cl)Cl)c1 (stereo not drawn),5.0%,-12.1%,-22.6%,-3.7%,-24.2%
CCCCc1nn2c(=O)cc(COC(=O)c3ccc(NC(=O)CCc4ccccc4)cc3)nc2s1,/,/,-8.6%,i,/
CCOc1ccc(-c2[nH]ncc2-c2ccc(OC)c(OC)c2)c(O)c1,9.3%,-27.4%,/,/,?
COCCCn1c(=O)c2sccc2n2c(CCCC(=O)NC3CCC(C)CC3)nnc12 (stereo not drawn),/,/,-6.8%,-6.1%,/
Cc1cc(C)cc(NC(=O)CCc2nc3ccccc3[nH]2)c1,-3.6%,3.29µM*,-12.5%,-8.0%,4.6%
O=C(CSc1nnc(-c2ccccc2)o1)c1cccc([N+](=O)[O-])c1,/,/,-13.8%,-19.7%,/
O=C(NCC(c1cccs1)N1CCOCC1)c1cn(-c2ccccc2)nc1-c1ccccc1 (stereo not drawn),-12.0%,13.1µM*,-12.9%,-23.5%,?
Cc1cc(C)nc(Sc2ccc([N+](=O)[O-])cc2[N+](=O)[O-])n1,-7.4%,-14.1%,-12.9%,-29.0%,5.86µM*
COc1cc(NC2c3ncccc3C(=O)N2Cc2ccco2)cc(OC)c1 (stereo not drawn),-21.4%,3.7µM*,/,/,?
COc1cc([C@@H]2CC=C(C(=O)O)[C@H](c3ccc(F)cc3)N2S(=O)(=O)c2ccc(C)cc2)cc(OC)c1OC,9.2%,1.85µM*,-4.3%,i,3.29µM*
CCOC(=O)CN(C(=O)CN1CCC(n2nnc3cc(C)ccc32)CC1)c1ccccc1,8.9%,5.22µM*,-16.3%,-18.8%,/
COc1ccc(-c2csc3ncnc(Oc4cccc5ccc(C)nc45)c23)cc1,-18.0%,?,-17.2%,-24.3%,?
CCOC(=O)c1c(C)n(-c2ccc(C)cc2)c2c(C(C(C)=O)C(=O)O)c(Br)c(O)c(O)c12 (stereo not drawn),-26.3%,/,?,/,?
CN=c1c([N+](=O)[O-])nn(-c2ccc3c(c2)OCCO3)n1O,0.9%,12.9%,?,12.6µM*,42.2%
Cc1c(C(=O)NCc2ccc(F)cc2)oc2ccc(S(=O)(=O)N3CCOCC3)cc12,-3.0%,17.8%,-12.5%,-18.7%,?
COc1ccc(-c2ccc([C@H]3[C@H]4C=CC[C@@H](C)[C@@H]4C(=O)N3Cc3ccccc3)c(F)c2)cc1,10.1%,?,-13.2%,i,11.7µM*
COc1cc(C(C)=O)ccc1OCC(=O)Nc1ccccc1N1CCCC1,-25.5%,10.4µM*,-10.5%,-19.6%,-23.5%
O=C(Cc1ccc(Oc2ccccc2)cc1)NO,/,/,-18.9%,11.1%,/
SMILES,AMA1-RON2 inh,Pf growth 96h,Vaccinia Venus,Vaccinia mCherry,Pf growth 48h
Oc1c(I)cc(Cl)c2cccnc12,-51.0%,?,-17.0%,-28.7%,?
Cn1c(CCNC(=O)c2ccco2)nc2cc(NC(=O)COc3ccc(Cl)cc3)ccc21,/,/,-12.5%,-1.4%,/
CCOc1ccc(NC(=O)CSc2nc3c(c(=O)[nH]2)CCCC3)cc1,/,/,-9.9%,-7.8%,/
CSc1cc(-c2ccncc2)nc(-c2ccc(Cl)cc2)c1,17.7%,14.7µM*,-21.8%,?,/
COc1ccc(N2CCN(C(=O)Cn3c(=O)[nH]c4ccccc4c3=O)CC2)cc1,/,10.4µM*,/,/,11.8%
C/C(=N\NC(=O)c1ccccc1)c1c(O)n(Cc2ccccc2)c(=O)[nH]c1=O,18.9%,18.4%,-1.9%[7.34 µM],-3.4%[7.34 µM],33.6%
CCOc1ccc(Sc2cc(C(=O)NCc3ccccc3Cl)c3ccccc3n2)cc1,/,/,-4.5%,-6.1%,/
CC(=O)OC(C)(C)/C=C/C(=O)C(C)(O)C1[C@H](O)C[C@@]2(C)C3CC=C4C(CC[C@@H](O)C4(C)C)[C@]3(CO)C(=O)C[C@]12C (stereo partly drawn),8.7%,1.65µM*,35.5µM*,7.08µM*,10.4µM*
COc1cccc(C(C(=O)NC2CCCCC2)N(C(=O)c2cccs2)c2ccc3c(c2)OCO3)c1 (stereo not drawn),9.2%,-100.9%,/,/,10.4µM*
CCCCn1c(CN2CCN(C(=O)c3ccco3)CC2)nc2c1c(=O)n(C)c(=O)n2C,-3.7%,13.1µM*,2.7%,-8.9%,?
CCOc1ccccc1CNCCCSc1nnnn1C,/,/,-8.3%,0.3%,/
Cn1c(=O)c2c(nc(CN3CCN(C(=O)c4ccco4)CC3)n2CCCc2ccccc2)n(C)c1=O,-5.8%,7.38µM*,2.7%,i,/
CCN(CC)c1ccc(C(=O)NCc2ccc3c(c2)CCN3C(C)=O)cc1,/,/,-11.7%,-18.4%,/
Cc1cccc2nc(-c3ccco3)c(Nc3ccccc3)n12,-10.8%,-27.3%,/,/,-10.3%
CCOc1ccc(C(=O)c2cn(CC(=O)Nc3cccc(OC)c3)c3cc4c(cc3c2=O)OCCO4)cc1,/,/,-5.3%,-13.2%,/
Cc1ccc(CNCc2cccnc2)cc1,3.9%,/,-18.5%,i,10.6%
S=C(Nc1ccc(Oc2ccccc2)cc1)NC1CCCCCC1,-0.8%[11.6 µM],17.1%,?,?,-2.5%
O=S(=O)(NC1CCCCC1N1CCN(c2ccc(F)cc2)CC1)c1ccc(Cl)cc1 (stereo not drawn),-11.3%,?,/,/,13.1µM*
O=C(NCCCN1CCOCC1)c1cc(Cl)ccc1Cl,-0.5%,-9.9%,/,/,2.0%
COc1ccc(OCCN2CCC(C(=O)NC(c3ccc(F)cc3)c3ccc4ccccc4n3)CC2)cc1 (stereo not drawn),?,/,-5.4%,i,/

# Screening data: PubChem, National Center for Advancing Translational Sciences (NCATS)
